Results from PubChem BioAssay (NCI).
The panel holds about 83,000 compounds, 20% with a hit somewhere; the sample as a whole holds those more often.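 Negative percent growth values reflect cell death: -40 means 40% of the cells present at the start died, and -100 means all died.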 Unmarked numbers belong to inactive results. The source made the active and inactive calls. Rule for the calls: active = growth percent below 10; inactive = the rest.

Key:
Experiment in all cases: NCI-60 one-dose screen, 48 h (100 = growth as untreated, 0 = no growth, -100 = all killed)
Settings in all cases: 10 µM unless noted
NCI-H23 lung = system: NCI-H23 lung
NCI-H226 lung = system: NCI-H226 lung
NCI-H322M lung = system: NCI-H322M lung
HOP-62 NSCLC = system: HOP-62 NSCLC
NCI-H460 lung = system: NCI-H460 lung
NCI-H522 lung = system: NCI-H522 lung
A549/ATCC NSCLC = system: A549/ATCC NSCLC
786-0 renal = system: 786-0 renal
COLO 205 colon = system: COLO 205 colon
DU-145 prostate = system: DU-145 prostate
K-562 leukemia = system: K-562 leukemia
MALME-3M melanoma = system: MALME-3M melanoma
MDA-MB-231 breast = system: MDA-MB-231 breast
RXF 393 renal = system: RXF 393 renal
SF-268 CNS = system: SF-268 CNS
SF-295 CNS = system: SF-295 CNS
SF-539 CNS = system: SF-539 CNS
UACC-257 melanoma = system: UACC-257 melanoma
M14 melanoma = system: M14 melanoma
HOP-92 NSCLC = system: HOP-92 NSCLC

SMILES	growth (NCI-H23 lung)	growth (NCI-H226 lung)	growth (NCI-H322M lung)	growth (HOP-62 NSCLC)	growth (NCI-H460 lung)	growth (NCI-H522 lung)	growth (A549/ATCC NSCLC)	growth (786-0 renal)	growth (COLO 205 colon)	growth (DU-145 prostate)	growth (K-562 leukemia)	growth (MALME-3M melanoma)	growth (MDA-MB-231 breast)	growth (RXF 393 renal)	growth (SF-268 CNS)	growth (SF-295 CNS)	growth (SF-539 CNS)	growth (UACC-257 melanoma)	growth (M14 melanoma)	growth (HOP-92 NSCLC)
C[C@]12CCc3sc(NCCc4ccccc4)nc3C1=CC[C@@H]1[C@@H]2CC[C@]2(C)C(=O)CC[C@@H]12	66.6%	84.1%	91.9%	102%	72.8%	44.1%	87.8%	4.36% (active)	90.6%	33.9%	5.14% (active)	73.3%	83.1%	20%	83.9%	68.4%	64.8%	87.4%	85.4%	
COc1cccc2c1c(C(=O)C(=O)Nc1cc(C)no1)cn2Cc1ccc(F)cc1	78.8%	75.5%	94.7%	64.1%	71.3%	72.5%	91.9%	64.1%	95.4%	74.2%	13.4%	69.3%	77.5%	77.4%	64.3%	73.6%	67.2%	81.4%	45.7%	
O=C(Nc1ccc(Cl)cc1)Nc1nccs1	50.5%	69.9%	40.6%	31.7%	21%	-32.3% (active)	38.6%	56.8%	3.09% (active)	17.7%	15.1%	45.2%	46.5%	2.93% (active)	48.8%		10.8%	44.3%	18.1%	
CCCCCCCC(=O)OCC(=O)[C@]1(O)Cc2c(O)c3c(c(O)c2[C@@H](OC2CC(N)C(O)C(C)O2)C1)C(=O)c1c(OC)cccc1C3=O (some centres undefined)	-76.2% (active)	-65.9% (active)	-72.8% (active)	-63.1% (active)	-92.9% (active)	-63.2% (active)	-97.6% (active)	-82.9% (active)	-85.7% (active)	-100% (active)	-86.7% (active)	-70.7% (active)	-72.4% (active)		-82.1% (active)	-68.1% (active)	-79.9% (active)	-98.2% (active)	-69.8% (active)	
C1CCC2(CC1)OOCNCOO2	98.2%	107%	97.4%	103%	108%	89.7%	102%	105%	115%	111%	-35.4% (active)	110%	120%	116%	97.3%	97.4%	101%	98.5%	100%	
Cc1cc(-c2nc3cc(F)ccc3[se]2)cc(F)c1N	59.5%	34.9%	83.8%	71.2%	23.1%	83.1%	66.9%	103%	52.4%	98.4%	95.8%	84.9%	63.5%	120%	101%	99.7%	94.7%	98.5%	90.3%	
COC(=O)[C@H](Cc1ccccc1)NC(=O)c1csc([C@@H](C[C@H](C(C)C)N(C)C(=O)[C@@H](NC(=O)[C@H]2CCCCN2C)C2CC2)OC(C)=O)n1	23.9%		46.1%	-2.57% (active)	1.93% (active)	-28.7% (active)	14.2%	11.7%	-66.6% (active)	6.13% (active)	3.82% (active)	67.8%	-1.7% (active)	75.8%	19.2%	3.79% (active)	-14.4% (active)	54.2%	-5.77% (active)	-3.94% (active)
CCCC[C@H](NC(=O)[C@H]1CCCN1C)C(=O)N(C)[C@H](C[C@@H](OC(C)=O)c1nc(C(=O)N[C@@H](Cc2ccccc2)C[C@H](C)C(=O)OCC)cs1)C(C)C	24.4%		33.3%	21.8%	7.53% (active)	-12.1% (active)	8.16% (active)	3.94% (active)	-66.7% (active)	12.8%	9.85% (active)	49.5%	3.51% (active)	25.3%	25.8%	13.3%	0.375% (active)	46.1%	-12% (active)	7.16% (active)
CC(CO)NC1CCCCC1 (centres undefined)	103%		102%	102%	108%	103%	102%	100%	113%	105%	104%	103%	91.2%	114%	108%	113%	91.8%	104%	102%	78%
COc1ccc(S(=O)(=O)Nc2c(/C=C\c3cc(OC)c(OC)c(OC)c3)ccc(OC)c2O)cc1OC	33.2%		44.3%	71.5%	5.24% (active)	-9.02% (active)	20.9%	14%	-39.3% (active)	-10.2% (active)	17.2%	69.2%	1.41% (active)	24.6%	23.7%	12%	-14.6% (active)	58.5%	9.05% (active)	30.5%
COc1ccc(/C=C\c2cc(OC)c(OC)c(OC)c2)c(NS(=O)(=O)c2ccc(F)cc2)c1O	27.4%		53.6%	71.3%	5.54% (active)	-18.6% (active)	23.9%	18.4%	0.893% (active)	-19.1% (active)	18.3%	94.3%	8.05% (active)	23.5%	15.1%	4.99% (active)	2.76% (active)	66.5%	6.43% (active)	43.3%
CC[C@H](C)[C@H](NC(=O)c1nccn1C)C(=O)N(C)[C@H](C[C@@H](OC(C)=O)c1nc(C(=O)N[C@@H](Cc2ccccc2)C[C@H](C)C(=O)OC)cs1)C(C)C	29.8%		43.9%	16.6%	9.82% (active)	-26.7% (active)	25.2%	30.8%	-12.8% (active)	4.69% (active)	6.34% (active)	71.6%	-5.75% (active)	-0.416% (active)	25.6%	4.7% (active)	-31.7% (active)	54.2%	3.12% (active)	
Nc1c(F)cc(-c2nc3cc(F)ccc3[se]2)cc1Br	17.4%		46.9%	39.8%	3.18% (active)	67.1%	22.5%	95.4%	5.84% (active)	98.8%	98.5%	87%	17.8%	74.8%	98.6%	74.5%	87.6%	85.4%	88%	49.7%
COc1ccc(/C=C\c2cc(OC)c(OC)c(OC)c2)cc1NC(=O)/C=C/c1ccc(OC)c(OC)c1	0.102% (active)		68.2%	39.5%	22%	11.1%	41.7%	35.7%	-4.78% (active)	15.9%		51.7%	58.6%	-15.1% (active)	41.7%	5.37% (active)	2.69% (active)	73.9%	23.4%	115%
CCOC(=O)N1CC1	107%		105%	99.8%	107%	92.4%	99.9%	102%	91.3%	110%		108%	99.2%	106%	98.6%	97.8%	103%	101%	96.5%	53%
O=[N+]([O-])CC(c1ccccc1Cl)c1c(-c2ccccc2)[nH]c2ccccc12 (centres undefined)	53.8%		42.7%	30.3%	22.9%	-10.9% (active)	31.5%	25.2%	15%	43.7%	12.4%	42.1%	46.2%	27.8%	50.1%	24.3%	27.2%	48.9%	21.3%	36.1%
